The values that follow come from PubChem BioAssay (NCATS).

Results filed as inconclusive are left out. Calls of active or inactive are those of the source. Unless noted, calls come from the whole dose curve; as a rule, active = well fitted curve in the direction sought with a large enough effect; inconclusive = small, poorly fitted or top-dose-only effect, or another doubt; inactive = no such curve, though single readings can be large; an effect the other way counts as inactive or inconclusive.

Assay [1] in a line: P-glycoprotein substrates identified in KB-8-5-11 adenocarcinoma cell line, qHTS therapeutic library screen (AID 1346987). Note: nearly all actives have a fitted effect of over 65% in size. Note: potency is the fitted concentration of half-maximal effect. In a few lines:
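KB-8-5-11: colchicine-selected sub-line of KB-3-1 over-expressing P-gp; assay medium lacked colchicine. 72 h drug exposure at 37 degree C, CellTiter-Glo.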

The next assay concerns KB-3-1. Put plainly: Cytotoxic Profiling of Annotated Libraries Using Quantitative High-Throughput Screening (AID 1296008). For max response: % is set by controls: 0 for no effect and ±100 for the full control effect. Note: nearly all actives have a fitted effect of over 60% in size. Note: potency is the fitted concentration of half-maximal effect. To be noted: Five cell lines viability, CellTiter-Glo ATP luminescence, 48-72 h; max response: stronger effect = lower value. In a few lines: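 Cells exposed to compounds for 48 or 72 hr at 37 degrees Celsius. Viability read as ATP-coupled luminescence with CellTiter-Glo after 10 min at room temperature.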
(In general: In ATP-based viability assays light output follows the ATP content of the culture.)

A further assay relates to CAOV3. Description: Primary qHTS to identify gynecologic anti-cancer compounds using libraries of approved drugs and bioactive compounds (AID 1345084). Note: nearly all actives have a fitted effect of over 55% in size. Note: potency is the fitted concentration of half-maximal effect. Conditions: Gynecologic cancer cell panel viability, ATPlite luminescence, 48 h; series mostly up to 57.5 µM. In a few lines: (§1)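 Luminescence from the ATPlite ATP-monitoring reagent indicates viable cell number; lower signal means cytotoxicity. Cells received compound 16 h after seeding and were exposed for 48 h across five concentrations.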

The next assay relates to HeLa. The description is as above. To be noted: Gynecologic cancer cell panel viability, ATPlite luminescence, 48 h; series mostly up to 57.5 µM. In a few lines: as §1
In the next assay the test system is JEG-3. The description is as above. To be noted: Gynecologic cancer cell panel viability, ATPlite luminescence, 48 h; series mostly up to 57.5 µM. In a few lines:
as §1

The subject of the next assay is SKOV3. The assay is described as above. Conditions: Gynecologic cancer cell panel viability, ATPlite luminescence, 48 h; series mostly up to 57.5 µM. In a few lines:
as §1

For assay [2], the system named is Zika virus NS2B-NS3 protease (unlinked complex). Put plainly: Primary screen GU Rhodamine qHTS for Zika virus inhibitors: Unlinked NS2B-NS3 protease assay (AID 1347159). Note: % is set by controls: 0 for no effect and ±100 for the full control effect; nearly all actives have a fitted effect of over 60% in size. In a few lines: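 Compounds, tested up to 114 microM, were incubated for 15 minutes with 25 nM unlinked NS2B-NS3 protease at pH 8.0. Cleavage of 1.5 microM Rhodamine110 substrate was then followed by fluorescence for 15 minutes.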
(In general: In qHTS, concentration-response curves come from the screen itself.)

Assay [3] concerns the target Cytochrome P450 2C9 (Homo sapiens) (UniProt P11712). Put plainly: Cytochrome P450 family 2 subfamily C member 9 (CYP2C9) small molecule antagonists: luciferase biochemical (cell-free) qHTS assay (AID 1645842; active = well fitted curve in the direction sought with a large enough effect in the repeat runs; an effect the other way counts as inactive or inconclusive; note: nearly all actives have a fitted effect of over 55% in size; note: potency is the fitted concentration of half-maximal effect; for activity change, negative = inhibition: % is set by controls: 0 for no effect and ±100 for the full control effect). In a few lines: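 Luminescence, after 20 min with luciferin detection reagent, reflected CYP2C9 turnover during a 1 h NADPH-driven reaction at 37C. Enzyme-substrate mix contained 0.4% bovine serum albumin and was preincubated with compound 10 min at room temperature.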

Assay [4] is described as follows: Primary qHTS for inhibitors of nuclear receptor binding SET domain protein 2 (NSD2) in an RCH-ACV wild type WT cells (2C) (AID 1645877). Note: nearly all actives have a fitted effect of over 70% in size. Note: potency is the fitted concentration of half-maximal effect.
A short description of assay [5]: Primary redox qHTS assay for identification of artifact compounds. (AID 1845223).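 Note: 0% = DMSO and 100% = reference compound.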 In a few lines: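 Amplex Red (25 uM) and HRP (250 mU/mL) in HBSS, with compounds for 15 min, then 250 uM DTT for 30 min, room temperature, dark. Fluorescence 525/598 nm read; normalized to DMSO and 10 uM DA3003; Hill fit.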
A further assay deals with HACAT. Put plainly: qHTS assay to identify novel small-molecules to repurpose for Merkel cell carcinoma treatment (AID 1296009). Note: nearly all actives have a fitted effect of over 60% in size. Conditions: MCC and control cell lines, CellTiter-Glo viability, 72 h; at 44.8 µM (top of the series) unless noted. In a few lines:
(§2)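 Cells were incubated with compound for 72 hr at 37 degree celsius before CellTiter-Glo addition. Luminescence was normalized with no-cell wells as full cytotoxicity and DMSO as baseline.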

Assay [6] deals with Cytochrome P450 2D6 (Homo sapiens) (UniProt P10635). Put plainly: Cytochrome P450 family 2 subfamily D member 6 (CYP2D6) small molecule antagonists: luciferase biochemical (cell-free) qHTS assay (AID 1645840; active = well fitted curve in the direction sought with a large enough effect in the repeat runs; an effect the other way counts as inactive or inconclusive; note: nearly all actives have a fitted effect of over 55% in size; note: potency is the fitted concentration of half-maximal effect; for activity change, negative = inhibition: % is set by controls: 0 for no effect and ±100 for the full control effect). In a few lines:
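P450-Glo luminescent screen: recombinant CYP2D6 enzyme–proluciferin substrate mix preincubated with compound 10 min at room temperature, then NADPH regeneration added for 1 h at room temperature. Detection reagent added for 20 min; luciferin light read as relative luminescence units.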

The next assay relates to CRL-7250. Put plainly: qHTS assay to identify novel small-molecules to repurpose for Merkel cell carcinoma treatment (AID 1296009). Note: nearly all actives have a fitted effect of over 60% in size. To be noted: MCC and control cell lines, CellTiter-Glo viability, 72 h; series mostly up to 92 µM. In a few lines: as §2
The nature of assay [7]: P-glycoprotein substrates identified in KB-3-1 adenocarcinoma cell line, qHTS therapeutic library screen (AID 1346986). Note: nearly all actives have a fitted effect of over 60% in size. In a few lines: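 Compounds were tested in dose-response against KB-3-1 and KB-8-5-11 cells at 37 degree C for 72 h, and viability was measured by luminescence. AC50 values came from curve fitting with class-based activity calls.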
The nature of assay [8]: Cytotoxicity counterscreen for inhibitors of SARS-CoV-2 cell entry (AID 1645845; calls by dose curve; note: % is set by controls: 0 for no effect and ±100 for the full control effect; nearly all actives have a fitted effect of over 50% in size). In a few lines:
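HEK293-ACE2 cells (Expi293F stably expressing human ACE2) seeded overnight, then compound for 1 h plus 48 h at 37C. Viability as ATP content by luminescence; normalized to wells with cells and media-only wells.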
Background: Counterscreens check selectivity or assay interference.

Assay [9] in a line: Primary qHTS to identify inhibitors of SARS-CoV-2 cell entry (AID 1645846; calls by dose curve; note: nearly all actives have a fitted effect of over 45% in size). To be noted: activity change, negative = inhibition: at 57.1 µM (top of the series) unless noted. In a few lines:
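HEK293 cells stably expressing human ACE2, pre-treated 1 h with compound, then infected with MLV particles pseudotyped with Wuhan-Hu-1 spike (C-terminal 19-aa truncation). Luciferase luminescence after 48 h at 37 °C, normalised to spike PP and bald PP.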

Assay [10] is described as follows: qHTS drug screen for cell cycle checkpoint inhibitors in PARPi-resistant BRCA-mutant ovarian cancer cell lines. (AID 1963452; calls by dose curve). Conditions: PEO1/OlaR viability, CellTiter-Glo luminescence, 96 h, stronger effect = lower value. In a few lines:
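PEO1, PEO4 and PEO1/OlaR ovarian cancer cells, 600 per well, exposed 96 h at 37C to a dilution series. Viability read by CellTiter-Glo luminescence, normalized to DMSO and empty wells; activity summarized as Z-AUC.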

Sequence of Cytochrome P450 2C9 (Homo sapiens) (P11712 whole entry, looked up): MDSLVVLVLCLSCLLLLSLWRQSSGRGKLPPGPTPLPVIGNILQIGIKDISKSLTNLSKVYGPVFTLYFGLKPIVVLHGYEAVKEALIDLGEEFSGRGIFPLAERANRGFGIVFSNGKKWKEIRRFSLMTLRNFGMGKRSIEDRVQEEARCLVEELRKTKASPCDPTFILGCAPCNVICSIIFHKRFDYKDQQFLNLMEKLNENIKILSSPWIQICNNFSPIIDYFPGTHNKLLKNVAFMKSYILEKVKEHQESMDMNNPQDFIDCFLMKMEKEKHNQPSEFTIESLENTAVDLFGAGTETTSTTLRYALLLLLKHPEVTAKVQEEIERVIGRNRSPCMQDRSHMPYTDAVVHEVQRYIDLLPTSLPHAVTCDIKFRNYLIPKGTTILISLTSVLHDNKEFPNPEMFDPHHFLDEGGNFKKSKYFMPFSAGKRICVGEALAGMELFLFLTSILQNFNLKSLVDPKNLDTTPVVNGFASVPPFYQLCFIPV
Sequence of Cytochrome P450 2D6 (Homo sapiens) (P10635 whole entry, looked up): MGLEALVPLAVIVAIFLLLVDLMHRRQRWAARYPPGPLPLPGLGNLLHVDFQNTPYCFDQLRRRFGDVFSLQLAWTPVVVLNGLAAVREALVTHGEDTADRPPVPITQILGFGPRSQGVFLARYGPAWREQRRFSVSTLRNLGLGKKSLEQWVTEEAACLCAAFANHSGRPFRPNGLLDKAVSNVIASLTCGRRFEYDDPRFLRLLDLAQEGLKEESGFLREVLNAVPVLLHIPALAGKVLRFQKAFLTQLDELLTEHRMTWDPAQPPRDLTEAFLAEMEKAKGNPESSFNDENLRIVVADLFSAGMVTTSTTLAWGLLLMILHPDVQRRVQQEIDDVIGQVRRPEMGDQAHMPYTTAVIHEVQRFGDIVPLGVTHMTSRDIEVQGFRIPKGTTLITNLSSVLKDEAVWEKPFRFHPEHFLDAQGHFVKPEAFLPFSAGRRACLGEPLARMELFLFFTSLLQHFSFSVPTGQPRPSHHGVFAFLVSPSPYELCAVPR

Regarding `CCC(C)/C=C(C)/C=C/C1=CC2=C(Cl)C(=O)C(C)(OC(C)=O)C(=O)C2=CO1` (centres undefined), the Potency entry (in assay [1]; in the assay with CAOV3; in the assay with HeLa; in the assay with JEG-3; with SKOV3) was “inactive” in each case. In addition, in the assay with KB-3-1, the max response was -15.5% (inactive).

On to `c1cncc(OC[C@@H]2CCN2)c1`, for which the Potency entry (in assay [1]; in assay [2]; in assay [3]; in [4]; in [5]; with CAOV3) was “inactive” throughout. Besides, the Potency result in the assay on HeLa, in the assay on JEG-3 and in the assay with SKOV3 was “inactive” in each case. Moreover, in the assay on KB-3-1, the max response was -3.57% (inactive).

Consider `O=C1N[C@@H](Cc2ccccc2)CN2CCCC[C@@H]12`, for which the Potency entry (in assay [1]; in assay [2]; in [4]; in assay [5]; in the assay on CAOV3; with HeLa) was “inactive” throughout. In addition, the Potency result in the assay on JEG-3 and with SKOV3 was “inactive” each time. Moreover, the max response with KB-3-1 is 1.17% (inactive). The result in the assay on HACAT was inactive.

Take `CC1CCCC(O)CC(=O)Cc2cc(O)cc(O)c2C(=O)O1` (centres undefined): the Potency result (in assay [1]; in assay [2]; in assay [4]; in assay [5]; in the assay with CAOV3; in the assay with HeLa) was “inactive” throughout. Moreover, the Potency result with JEG-3 and with SKOV3 was “inactive” each time. Also, in the assay on KB-3-1, the max response was 8.3% (inactive). In addition, the result with HACAT was inactive.

Regarding `CN1C2CCC1CC(OC(=O)N1Cc3ccccc3NC1=O)C2` (centres undefined), the Potency result (in assay [1]; in assay [2]; in assay [6]; in [3]; in assay [5]; in the assay on CRL-7250) was “inactive” throughout. The Potency entry in the assay on CAOV3 and with JEG-3 was “inactive” each time. Besides, the max response in the assay on KB-3-1 was -1.51% (inactive).

Turning to `CO[C@@H]1[C@H](O)[C@@H](O[C@@H]2C[C@H]3CC[C@@H]4C(CC[C@]5(C)[C@@H](C6=CC(=O)OC6)CC[C@]45O)[C@@]3(C)[C@H](O)C2)O[C@H](C)[C@@H]1O` (some centres undefined), the Potency in assay [1] was 252 nM (active); in assay [4] it was 159 nM (active); in the assay on KB-3-1, 448 nM (active); in the assay on CAOV3 it was 631 nM (active); in the assay with HeLa, 199 nM (active); in the assay on JEG-3 it was 891 nM (active). In addition, the Potency in the assay on SKOV3 is 251 nM (active). Moreover, in [2], the Potency entry is “inactive”.

With `COc1ccc2c3c4n(c2c1)[C@@H](C=C(C)C)OOC(C)(C)C[C@@H]4N1C(=O)[C@@H]2CCCN2C(=O)[C@]1(O)[C@H]3OCC=C(C)C`, the Potency result (in assay [1]; in assay [2]; in [5]; in the assay on CRL-7250; in the assay with CAOV3; in the assay on HeLa) was “inactive” in each case. Besides, the Potency result with JEG-3 and in the assay on SKOV3 was “inactive” each time. Also, the max response in the assay with KB-3-1 was 8.3% (inactive).

Consider `C[C@]12CCC(=O)C=C1CC[C@@H]1[C@@H]2[C@@H](O)C[C@]2(C)C(=O)CC[C@@H]12`, for which the Potency result (in assay [1]; in [2]; in assay [4]; in [5]; in the assay with CRL-7250; with CAOV3) was “inactive” throughout. The Potency entry in the assay with HeLa, in the assay on JEG-3 and with SKOV3 was “inactive” in each case. For the same molecule, the max response in the assay on KB-3-1 is 6.55% (inactive).

`COc1ccsc1CNCC[C@@]1(c2ccccn2)CCOC2(CCCC2)C1`: the Potency entry in [1], in assay [2], in assay [6], in assay [3], in [4] and in [5] was “inactive” in each case. Also, the Potency result with CAOV3, with HeLa, in the assay with JEG-3 and in the assay on SKOV3 was “inactive” throughout. The max response in the assay with KB-3-1 is 9.07% (inactive).

In the case of `CC1=CC2(O)/C=C/C(C)(O)C(O)C(O)/C=C/C(=O)OC23C(=O)NC(CC(C)C)C3C1C` (centres undefined), the Potency result (in assay [7]; in [2]; in assay [4]; in assay [5]; with HeLa; in the assay with JEG-3) was “inactive” throughout. Further, the Potency entry in the assay on SKOV3 is “inactive”. Further, the molecule was called inactive with KB-3-1. In addition, in the assay on HACAT, the outcome was “inactive [at 17.4 µM]”.

For the molecule `C=CC/C=C\C/C=C\CCCCCCCc1cc(O)cc(O)c1`, the Potency result (in assay [1]; in assay [5]; with CAOV3; in the assay with HeLa; with JEG-3; in the assay on SKOV3) was “inactive” in each case. In addition, the max response in the assay on KB-3-1 is -0.409% (inactive). Besides, the result in the assay with HACAT was inactive.

Consider `CC(=O)N1N=C(c2ccc(N)cc2)c2cc3c(cc2C[C@H]1C)OCO3`, for which the Potency entry (in assay [2]; in assay [6]; in assay [8]; in assay [4]; in assay [5]; in the assay on CAOV3) was “inactive” in each case. For the same molecule, the Potency result in the assay on HeLa, with JEG-3 and with SKOV3 was “inactive” in each case. The Potency in [3] was 12000 nM (active). Also, the activity change, negative = inhibition in assay [9] was -4.19%. For the same molecule, the Z-AUC is 0.45 (inactive) in [10], 0.452 in assay [10] (measured here: PEO1 parental Z-AUC) and 0.412 in assay [10] (measured here: PEO4 Z-AUC). Moreover, the max response in the assay with KB-3-1 is 6.29% (inactive).

For the molecule `C1=C(c2cnc[nH]2)c2ccsc2CC1`, the Potency entry (in assay [1]; in assay [2]; in assay [5]; in the assay on CAOV3; in the assay with HeLa; with JEG-3) was “inactive” throughout. For the same molecule, the Potency in assay [6] is 12000 nM (active); in assay [3], 3380 nM (active). In addition, the max response in the assay with KB-3-1 is -3.3% (inactive). In the assay on HACAT, the molecule was called inactive.

With `CCC(C)(O)C1(C(=O)O)COC(=O)C1` (centres undefined), the Potency result (in assay [7]; in assay [4]; in assay [5]; with CAOV3; in the assay on HeLa; in the assay on JEG-3) was “inactive” each time. Further, the Potency entry with SKOV3 was “inactive”. Moreover, the result with KB-3-1 was inactive. Further, in the assay with HACAT, the outcome is “inactive [at 92 µM]”.
